Data: PubChem BioAssay
Activity calls are given as the source filed them. The rule behind the calls is not given here.

The compounds below were run against Pantothenate synthetase (Mycobacterium tuberculosis (strain ATCC 25618 / H37Rv)) (UniProt P9WIL5) (assay: Recombinant Mtb pantothenate synthetase (PanC) inhibitors, coupled enzyme, confirmatory (AID 375;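 note: 0% = full reaction with vehicle and 100% = no enzyme background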)). Conditions: coupled enzyme assay; at 10 µM, active compounds read high.
Chain of Pantothenate synthetase (Mycobacterium tuberculosis (strain ATCC 25618 / H37Rv)) (P9WIL5 whole entry, looked up): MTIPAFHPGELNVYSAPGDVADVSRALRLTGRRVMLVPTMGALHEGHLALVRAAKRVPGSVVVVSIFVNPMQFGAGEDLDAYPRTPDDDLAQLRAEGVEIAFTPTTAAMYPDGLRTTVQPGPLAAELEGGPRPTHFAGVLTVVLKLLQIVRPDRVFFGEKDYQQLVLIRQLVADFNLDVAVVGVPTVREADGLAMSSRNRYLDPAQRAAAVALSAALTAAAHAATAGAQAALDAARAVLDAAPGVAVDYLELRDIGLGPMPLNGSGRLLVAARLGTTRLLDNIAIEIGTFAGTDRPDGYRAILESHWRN
`Cc1occc1-c1nnc(SCC(=O)c2ccc(F)cc2)n1Cc1ccco1` was tested, and the inhibition was 3% (inactive). `COc1ccc(S(=O)(=O)N(C)c2ccc(C(=O)N3CCOCC3)cc2)cc1` was tested, and the inhibition was 0% (inactive). In the case of `CCCCCn1c(CN2CCN(C(=O)OCC)CC2)nc2c1c(=O)[nH]c(=O)n2C`, the inhibition is reported as 3% (inactive). For `COc1ccc(C(CC(=O)O)NC(=O)c2ccccc2)cc1OC` (stereo not given), the inhibition was 0% (inactive). In the case of `CCOc1ccc2nc(SCc3ccc(C(=O)OC)o3)[nH]c2c1`, the inhibition is reported as 0% (inactive). `Cc1c(NC(=O)Cn2nc(C(=O)O)c3ccccc3c2=O)c(=O)n(-c2ccccc2)n1C` was tested, and the inhibition was 0% (inactive). `COC(=O)c1nc2n(n1)C(c1ccc(OC)c(OC)c1)C(C(=O)OC1CCCCC1)=C(C)N2` (stereo not given) was tested, and the inhibition was 0% (inactive). In the case of `COCCOC(=O)c1[nH]c2c(c1C)C(=O)CC(c1ccc(N(C)C)cc1)C2` (stereo not given), the inhibition is reported as 0% (inactive). With `COCCCn1c(SCC(=O)Nc2cccc(C)n2)nnc1-c1ccco1` the inhibition was 0% (inactive). For `CC1CN(c2c3c(nc4ncnn24)CCCC3)CC(C)O1` (stereo not given), the inhibition was 2% (inactive). With `O=C(C1COc2ccccc2O1)N1CCCC1` (stereo not given) the inhibition was 0% (inactive). For `O=C(O)Cn1nc2ccccc2n1`, the inhibition was 0% (inactive). With `Cc1cc(NC(=O)NC(=O)c2cccc(OC(F)(F)C(F)F)c2)n[nH]1` the inhibition was 3% (inactive). `COc1ccccc1-n1cnnc1SCC(=O)c1ccc[nH]1` was tested, and the inhibition was 3% (inactive). With `CC(C(=O)NC(=O)NC1CCCCC1)N1CCN(c2ccccn2)CC1` (stereo not given) the inhibition was 0% (inactive). With `CN(C(=O)c1ccno1)c1nnc(-c2cnccn2)s1` the inhibition was 2% (inactive). For `C=C(C)c1cccc(C(C)(C)NC(=O)NCC2CCCO2)c1` (stereo not given), the inhibition was 2% (inactive). In the case of `COc1cccc(CN=CC2=C(O)CC(C)(C)CC2=O)c1OC`, the inhibition is reported as 0% (inactive). With `Cn1c(Cl)cnc1C1CC(=O)c2cc(Cl)ccc2O1` (stereo not given) the inhibition was 7% (inactive). `Cc1cc(=O)oc2cc(OCC(=O)OCC(=O)N3CCc4ccccc43)ccc12` was tested, and the inhibition was 3% (inactive). For `CCOC(=O)c1[nH]c(C)c(C(=O)N(C)C)c1C`, the inhibition was 0% (inactive). For `CCn1c(SCC(=O)NCCc2ccc(Cl)cc2)nnc1-c1cccs1`, the inhibition was 1% (inactive). In the case of `CC1CCN(C(=O)CSc2nnc(-c3cccnc3)n2C2CCCCC2)CC1`, the inhibition is reported as 0% (inactive). With `C=CCn1c(COc2cccc(C)c2)nnc1SCC(=O)NC(=O)NCc1ccco1` the inhibition was 0% (inactive). For `Cc1cc(C)c(S(=O)(=O)Nc2cccnc2)c(C)c1`, the inhibition was 0% (inactive). For `COc1ccc(-c2ccc(=O)n(Cc3cc(=O)n4ccccc4n3)n2)cc1`, the inhibition was 0% (inactive). In the case of `CN(C)c1ccc(C=NCC2(O)CCOC(C)(C)C2)cc1` (stereo not given), the inhibition is reported as 3% (inactive). With `CCCNC(=O)C1CCN(S(=O)(=O)c2ccc3nc4c(c(C(=O)O)c3c2)CCCCC4)CC1` the inhibition was 0% (inactive). With `Cc1cccc(-n2c(=O)cc(N3CCN(c4ccc(F)cc4)CC3)[nH]c2=O)c1` the inhibition was 0% (inactive). For `O=C(CSc1ncnc2c1cnn2-c1ccccc1)Nc1ccccc1`, the inhibition was 5% (inactive). For `Cc1ccc(OCc2nnc(SCC(=O)Nc3ccc4c(c3)OCO4)n2C)cc1`, the inhibition was 0% (inactive). `COC(=O)c1ccccc1NC(=O)C1CCCCC1C(=O)O` (stereo not given) was tested, and the inhibition was 0% (inactive). For `CC1(C)NC(=O)N(CC(O)COc2ccc(-c3ccccc3)cc2)C1=O` (stereo not given), the inhibition was 0% (inactive). In the case of `CSC1=C(C#N)C(c2ccc(Cl)cc2)C2=C(CC(C)(C)CC2=O)N1` (stereo not given), the inhibition is reported as 2% (inactive). In the case of `COc1ccc(-c2noc(CSc3nc(N)c(-c4ccccc4)c(=O)[nH]3)n2)cc1OC`, the inhibition is reported as 9% (inactive). With `CCOc1ccc(NC(=O)C(C)Sc2nnc(C)n2C)cc1` (stereo not given) the inhibition was 0% (inactive). `Fc1ccc(C2C3=C(Nc4ncnn42)c2ccccc2OC3c2ccncc2)cc1` (stereo not given) was tested, and the inhibition was 0% (inactive). For `CCc1ccc(C=NC23CN4CN(CN(C4)C2)C3)s1`, the inhibition was 0% (inactive). In the case of `COc1ccccc1N=Cc1nc(-c2ccccc2)oc1OC(C)=O`, the inhibition is reported as 0% (inactive). With `CC(C)Cn1c(=O)c(C2=NS(=O)(=O)c3ccccc3N2)c(O)c2ccccc21` the inhibition was 2% (inactive).
